FEN1 inh = blocks human flap endonuclease 1 | P39748 | Recombinant FEN1 flap cleavage, fluorescence, 15 min | Potency, µM (top dose mostly 114 µM), without a hit: at the top dose activity change, negative = inhibition, most hits filed as inhibitors | actives 0.35% (n = 390,000); also: % is scaled to controls: 0 for no effect and ±100 for the full control effect; nearly all actives have a fitted effect of over 65% in size
Target sequence (P39748 whole entry, looked up): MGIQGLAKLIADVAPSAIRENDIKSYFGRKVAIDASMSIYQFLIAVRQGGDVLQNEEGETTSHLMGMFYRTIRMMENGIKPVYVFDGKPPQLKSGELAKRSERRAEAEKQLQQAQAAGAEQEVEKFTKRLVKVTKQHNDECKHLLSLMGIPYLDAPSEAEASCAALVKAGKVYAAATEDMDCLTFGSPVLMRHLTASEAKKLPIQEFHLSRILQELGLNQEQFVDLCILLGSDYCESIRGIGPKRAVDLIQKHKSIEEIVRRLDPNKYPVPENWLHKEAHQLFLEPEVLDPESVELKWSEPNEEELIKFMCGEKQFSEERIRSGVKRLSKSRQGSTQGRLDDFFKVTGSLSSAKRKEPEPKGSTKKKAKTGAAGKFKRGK
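Read-out was taken twice, immediately and after 15 min, following addition of 50 nM substrate to 10 nM FEN1 that had sat with test compound for 15 min at room temperature. Curves came from a four-parameter Hill model.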
POLB inh = inhibitors of human DNA polymerase beta; Pol beta primer extension/strand displacement, fluorescence kinetic; Potency, µM (doses to about 114 µM), inactives show at the highest dose activity change, negative = inhibition, actives largely listed as inhibitors; actives 1.3% (n = 340,000); also: % is scaled to controls: 0 for no effect and ±100 for the full control effect
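Enzyme-only controls used 10 nM Pol beta; buffer lacking enzyme served as negative control. Compound preincubated 15 min, then 50 nM substrate added; 0 and 10 min reads at room temperature.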
Pol iota inh = DNA polymerase iota (human) inhibition; Q9UNA4; Pol iota fluorescent replication assay, 10 min; Potency, µM (titrated, usually from 115 µM), inactives show at the top dose activity, negative = inhibition, usual class: inhibitors; actives 1% (n = 390,000); AID 588590
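Pol iota at 10 nM preincubated 15 min with compounds at room temperature; reaction started with fluorescent substrate, 50 nM final. Fluorescence read kinetically at 0 and 10 min; buffer-only wells as negative control.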
POLH inh = blocks human DNA polymerase eta activity | Potency, µM (doses to about 114 µM), for the others: top-dose activity change, negative = inhibition, hits mostly inhibitors | recombinant Pol eta, fluorescent DNA replication assay | AID 588591 | actives 1.2% (n = 390,000); also: % is scaled to controls: 0 for no effect and ±100 for the full control effect
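Pol eta (10 nM) was preincubated with compounds for 15 min at room temperature, after which fluorescent replication substrate (50 nM final) was added to start the reaction. Fluorescence was read kinetically at 0 and 10 min.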
WRN inhibitor = WRN helicase (human) inhibition. Q14191. Potency, µM (doses to about 114 µM), without a hit: at the highest dose activity change, negative = inhibition, usual class: inhibitors. actives 0.46% (n = 360,000). WRN helicase unwinding, fluorescent forked duplex, kinetic; also: % is scaled to controls: 0 for no effect and ±100 for the full control effect; nearly all actives have a fitted effect of over 55% in size
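Enzyme (20 nM final) and test compound sit together 15 min at room temperature before substrate addition. Substrate is a single-forked duplex oligonucleotide (100 nM) labelled with fluorophore and quencher, with 2 mM ATP; helicase unwinding raises red fluorescence, read kinetically.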
POLK inh = DNA polymerase kappa (human) inhibition. Potency, µM (titrated, usually from 107 µM), without a hit: top-dose activity, negative = inhibition, hits mostly inhibitors. actives 0.53% (n = 400,000). purified Pol kappa, fluorescent DNA synthesis assay, 10 min; also: % is scaled to controls: 0 for no effect and ±100 for the full control effect
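50 nM final substrate added after 15 min RT preincubation of 10 nM Pol kappa with compound; fluorescence read at 0 and 10 min.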
Active calls of the source: *; ? = inconclusive; · = no result shown; ! = not confirmed by another sample; [ ] = remark or other dose. Compounds with a hit are over-represented: about 2.4% of the library has one in this group of screens. Calls follow the shape of the dose curve; as a rule, active = well fitted curve in the direction sought with a large enough effect; inconclusive = small, poorly fitted or top-dose-only effect, or another doubt; inactive = no such curve, though single readings can be large; an effect the other way counts as inactive or inconclusive. Potency is read from the fitted curve at half-maximal effect.

SMILES	FEN1 inh	POLB inh	Pol iota inh	POLH inh	WRN inhibitor	POLK inh
N.N.N.N.N.N.N.N.N.N.N.N.N.N.O.O.[Cl-].[Cl-].[Cl-].[Cl-].[Cl-].[Cl-].[Ru].[Ru].[Ru]	·	5.62µM*	8.91µM*	25.1µM*	·	·
CC(C)C[C@H](NC(=O)[C@H](Cc1ccccc1)NC(=O)CNC(=O)[C@@H](COC(C)(C)C)NC(=O)[C@@H](N)Cc1ccc(O)cc1)C(=O)N[C@H](C(=O)O)[C@@H](C)OC(C)(C)C	·	·	·	·	·	14.2%[60.1 µM]
O=C(O)COc1ccc(Br)cc1C(c1c(C(=O)O)[nH]c2ccccc12)c1c(C(=O)O)[nH]c2ccccc12	?	10.1%	?	89.1µM*	-17.6%	?
Cc1[nH]ccc2c1[nH]c1cc(=O)ccc12	-7.9%	?	-19.1%	-16.1%	17.5%	?
Cc1[nH]n(-c2ccccc2)c(=O)c1C(c1ccc([N+](=O)[O-])cc1)c1c(C)[nH]n(-c2ccccc2)c1=O	0.0%	6.6%	0.708µM*	-6.5%	-16.4%[11.6 µM]	-3.2%
C=C(C)[C@@]12OC3(c4ccccc4)O[C@@H]1[C@@H]1[C@@H]4O[C@]4(CO)[C@@H](O)[C@]4(O)C(=O)C(C)=C[C@H]4[C@@]1(O3)[C@H](C)[C@H]2OC(=O)/C=C/C=C/c1ccccc1	·	·	·	·	·	-8.8%[60.1 µM]
O=c1c2ccccc2nc(/C=C/c2ccc(O)c(O)c2)n1-c1ccccc1	-13.3%	?	?	17.8µM*	-9.2%[11.6 µM]	-18.8%
CCc1ccccc1Nc1nn2c(=O)c3ccc(C(=O)Nc4cc(C)cc(C)c4)cc3nc2s1	16.7%	1.8%	11.2%	?	·	1.2%
COc1cc2c(cc1O)C[C@H]1c3c(cc(O)c(OC)c3-2)CCN1C	-24.6%	·	9.3%	-6.4%	-8.2%	-7.3%
COc1ccc(C(=O)C2CCCN(Cc3ccon3)C2)c(OC)c1 (centres undefined)	-11.0%	0.5%	89.1µM*	?	-6.5%[57.1 µM]	?
COc1cc(/C=C/c2nc3ccccc3c(=O)n2-c2cccc(O)c2)ccc1O	?	?	17.8µM*	?	?	?
CN1CCc2cc(O)cc3c2[C@H]1Cc1ccc(O)c(O)c1-3	79.4µM*!	·	-20.3%	4.5%	-34.6%	-5.9%[60.1 µM]
C=CCc1cc(C=C2C(=O)NC(=O)NC2=O)cc(OC)c1OCc1ccc(C(=O)O)cc1	?	?	?	50.1µM*	-11.3%	-20.3%
CC1(O)CCC2C3CCC4=CC(=O)CCC4=C3C=CC21C (centres undefined)	15.3%	·	23.8%	2.4%	-3.5%	3.7%
COc1ccc2c(c1)c(C(=O)O)c(C)n2CC(C)C	9.0%	9.4%	8.1%	-5.8%	2.0%	-6.6%
Clc1ccc(COC(Cn2ccnc2)c2ccc(Cl)cc2Cl)cc1 (centres undefined)	?	14.7%	8.8%	-26.9%	-4.6%	?
CCCN1CCc2cc(O)cc3c2[C@H]1Cc1ccc(O)c(O)c1-3	50.1µM*	·	14.1µM*	-7.6%	-0.3%	-9.6%[60.1 µM]
O=c1[nH]c(=S)[nH]c(O)c1N=Nc1ccc(S(=O)(=O)N2CCOCC2)cc1	-3.7%	?	?	50.1µM*	-0.9%[11.6 µM]	2.6%
CC(n1cc(C[C@H](N)C(=O)O)c2ccccc21)n1cc(C[C@H](N)C(=O)O)c2ccccc21	·	·	·	·	·	0.8%[19.4 µM]
CC(C)Oc1ccc(CNC(=O)C2CCCN(S(=O)(=O)c3ccc4c(ccn4C)c3)C2)cc1 (centres undefined)	3.8%	-16.4%	31.7%	-18.3%	·	-6.1%[60.1 µM]
Cc1ccc(Cl)cc1Nc1nn2c(=O)c3ccc(C(=O)NCc4cccs4)cc3nc2s1	-19.1%	8.91µM*	?	?	·	-6.3%[60.1 µM]
Oc1cc[c]([Hg][Cl])cc1	·	·	·	·	·	-0.5%[19.4 µM]
C[C@@H]1CC[C@H]2[C@H](C)[C@H]3CC[C@@]4(O)[C@@H]5CC(=O)[C@H]6CC(=O)CC[C@]6(C)[C@H]5C[C@H]4[C@@H]3CN2C1	·	·	·	·	·	16.9%[60.1 µM]
O=c1[nH]c(=S)[nH]c(O)c1N=Nc1cc(S(=O)(=O)Nc2ccc(Cl)cc2)ccc1Cl	?	·	?	79.4µM*	-6.8%	-24.9%

Source: PubChem
